Efflux pump mplx = antifungal efflux pump inhibition, Nile Red retention | S. cerevisiae Candida pump triplex | AID 485275 | inhibition, % at 10 µM | actives 0.44% (n = 330,000);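 active means plate passing quality check with inhibition over a set limit, or well fluorescence over plate mean plus 4 SD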;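 further: Nile Red retained in pooled yeast measured as flow cytometry median fluorescence; 0% = buffer negative control and 100% = Enniatin B positive control; higher means more Nile Red kept so more efflux inhibition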
SUMO Mot1 rescue = inhibitors of SUMOylation pathway: yeast Mot1-301 growth rescue. S. cerevisiae Mot1-301 growth rescue, ATP luminescence, 38.5C; percent above DMSO median, 100 means doubled. growth rescue, % at 18.8 µM. actives 1% (n = 320,000);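 active means every valid replicate shows activation above 250% relative to neutral control wells; inactive means the rest, any valid replicate at or below 250%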;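 further: OY570 slx delta 5 strain wells were the positive control but not used for scaling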
sPLA2-III inh = Inhibits HGIII-sPLA2 liposome hydrolysis, primary screen. QFRET BODIPY PC-A2 liposome hydrolysis, fluorescence. actives 0.56% (n = 370,000). Q9NZ20. inhibition, % at 12.2 µM;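 active means inhibition above mean plus 3 SD of compounds lying within the high and low control bounds, cut at about 19% in these data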;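 further: 0% = median of test compound wells and 100% = no enzyme DMSO wells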
Target sequence (Q9NZ20 whole entry, looked up): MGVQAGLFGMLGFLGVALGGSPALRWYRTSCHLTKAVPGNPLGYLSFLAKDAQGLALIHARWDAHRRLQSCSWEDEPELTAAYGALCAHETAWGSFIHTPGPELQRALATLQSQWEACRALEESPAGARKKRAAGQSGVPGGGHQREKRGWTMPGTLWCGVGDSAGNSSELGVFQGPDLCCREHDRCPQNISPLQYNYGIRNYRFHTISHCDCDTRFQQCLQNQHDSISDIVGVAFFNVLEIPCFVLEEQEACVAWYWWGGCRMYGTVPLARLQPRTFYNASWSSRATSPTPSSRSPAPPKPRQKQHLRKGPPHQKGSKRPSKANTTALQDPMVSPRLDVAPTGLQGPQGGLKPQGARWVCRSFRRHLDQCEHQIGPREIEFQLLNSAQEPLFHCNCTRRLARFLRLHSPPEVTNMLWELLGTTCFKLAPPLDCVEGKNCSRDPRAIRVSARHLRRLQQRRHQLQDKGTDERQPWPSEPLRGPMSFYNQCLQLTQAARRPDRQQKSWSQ
SKN-1 inh = C. elegans SKN-1 inhibition; C. elegans VP596 Pgst-4::GFP/RFP ratio, acrylamide-induced, 24 h; inhibition, % at 21.8 µM; actives 0.49% (n = 360,000); AID 624304;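 active means interference check ratio from 0.5 to 1.5 plus GFP to RFP signal ratio inhibition reaching or exceeding a fixed threshold, cut at about 30% in these data, passing the limit was not always enough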
Cmpd fluor yeast = compound fluorescence in yeast efflux pump counter-screen. shares compounds with Efflux pump mplx. S. cerevisiae AD/pABC3, flow cytometry. fluorescence ratio to DMSO, % at 10 µM. actives 4% (n = 1,700). AID 588517;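 active means fluorescence ratio to DMSO above its plate's cutoff, the plate mean ratio plus 5 SD, cut at about 210% in these data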;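 further: unstained yeast with no Nile Red so the signal is compound autofluorescence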
CaMdr1 efflux inh = Candida Mdr1 efflux pump inhibition; inhibition, % at 10 µM; actives 1% (n = 1,700); S. cerevisiae AD/CaMDR1, Nile Red efflux, flow cytometry; shares compounds with Efflux pump mplx; in the data active means inhibition above about 26%;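 further: 0% = DMSO vehicle and 100% = reference inhibitor; higher means more Nile Red retained so more efflux inhibition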
CaCdr2 efflux inh = Candida Cdr2 efflux pump inhibition | shares compounds with Efflux pump mplx | S. cerevisiae AD/CaCDR2, Nile Red retention, flow cytometry | Nile Red retention ratio vs DMSO, % at 10 µM | actives 4% (n = 1,700) | AID 588520; in the data active means Nile Red retention ratio vs DMSO above about 190%;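 further: higher ratio means more blocking of Cdr2 efflux of the dye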
Cdr1 pump inh = blocks the Candida albicans Cdr1 efflux pump in yeast; shares compounds with Efflux pump mplx; S. cerevisiae AD/CaCDR1, Nile Red efflux, flow cytometry; inhibition, % at 10 µM; actives 1% (n = 1,700);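 active means inhibition above the screen-wide mean plus twice its standard deviation, cut at about 32% in these data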
* hit, by the source's call; i = inactive; / = no result given. In the library only some 2.2% were active in any assay of this set; here they are far more common.

SMILES	Efflux pump mplx	SUMO Mot1 rescue	sPLA2-III inh	SKN-1 inh	Cmpd fluor yeast	CaMdr1 efflux inh	CaCdr2 efflux inh	Cdr1 pump inh
Cc1ccc(-c2csc(/C(C#N)=C/Nc3ccccc3SC(F)(F)F)n2)c(C)c1	0.5*	147	3	-3	163	3	116	1
O=C1c2cccc3c(N4CCCCC4)ccc(c23)C(=O)N1c1ccccc1O	0	/	-35	-10	/	/	/	/
COc1ccc(-c2nc(Cn3c(SCc4ccc(C)cc4)nc4ccncc43)c(C)o2)cc1OC	0.4*	460*	-19	3	103	0	102	0
COC(=O)Cn1c(CN2CCOCC2)nc2c1c(=O)[nH]c(=O)n2C	1.2*	i	4	-2	108	0	104	0
CC(C(=O)N1CCc2ccccc21)N1CCN(S(=O)(=O)c2ccc(C(F)(F)F)cc2)CC1 (configuration not stated)	0.7*	0	2	4	106	0	116	0
Cc1ccc(NC(=O)CSc2nc(C)c(Cc3ccccc3)c(=O)[nH]2)cc1	0	-13	-40	-2	/	/	/	/
CC(C)(C)c1ccc(OCCOc2ccc(C(C)(C)C)cc2NC=O)c(NC=O)c1	0.6*	1	-13	23	108	0	108	0
Cc1cccc(-c2cc(NC=O)c3ncc(-c4cccc(C(=O)N(C)C)c4)n3c2)c1	/	/	2	-3	/	/	/	/
O=C(Nc1cccc(NC(=S)NC(=O)c2cccs2)c1)c1ccccc1	8.0*	-8	16	-4	91	0	100	0
COc1ccc(OC)c(-c2csc(NC(=O)CN3C(=O)C4CCCCC4C3=O)n2)c1 (configuration not stated)	0.4*	-3	-18	0	103	0	82	0
CCN(CC)S(=O)(=O)c1ccc(C(=O)OCC(=O)NCCN2C(=O)CSC2=O)cc1	0	3	-2	9	109	0	112	0
O=C(CCCOc1ccccc1)Nc1ccccc1C(F)(F)F	10*	-4	-3	-2	100	0	105	0
CCCCCCCCN1C(=O)[C@@H](CC(=O)NCc2cccs2)C[C@@]2(C(=O)OC)C1=C[C@H](C(C)(C)C)O[C@@H]2C	/	/	-8	/	/	/	/	/
OC(COCc1ccc(Cl)cc1)CN1CCN(CC(O)COCc2ccc(Cl)cc2)CC1 (configuration not stated)	0	12	-1	29	/	/	/	/
COc1cc(C(C)=O)ccc1OCC(=O)Nc1ccc(Cl)c(S(=O)(=O)N2CCOCC2)c1	1.0*	1	-14	-3	97	0	94	0
CSc1ccccc1OC1CCN(Cc2ccccc2)CC1	5.8*	-29	-10	8	102	0	101	0
CC(Oc1ccccc1)C(=O)N(CCC1=CCCCC1)c1c(N)n(Cc2ccccc2)c(=O)[nH]c1=O (configuration not stated)	6.2*	10	-5	3	92	0	109	0
COc1ccc(S(=O)(=O)N2CCC[C@H]2C(=O)N2CCC[C@H]2C(=O)N(C)Cc2ccccc2)cc1C	/	/	6	-7	/	/	/	/
CCCCN1C(=O)C(CC(=O)NCCN2CCOCC2)CC(C(=O)N(C)C)=C1C (configuration not stated)	/	/	2	-1	/	/	/	/
CSc1nc(-c2ccccc2)nc(N2CCOCC2)c1C(C)=O	0	4	-13	2	97	0	104	0
COc1ccc([C@H]2CC(=O)C=C(c3ccnc4ccc(Cl)cc34)C2)cc1	67*	23	-14	3	105	0	102	0
COc1ccccc1C(=O)Nc1cccc(SC)c1	0	9	-8	-13	/	/	/	/
CC(Oc1ccc([N+](=O)[O-])cc1Cl)C(=O)Nc1ccc(C(N)=O)cc1 (configuration not stated)	2.3*	-5	2	-7	103	0	91	0
COc1cc(OC)c(C(=O)NNC(=S)NC2CCCCC2)cc1OC	0	-7	0	9	/	/	/	/
COC(=O)c1ccc(CN2CCC(Oc3cccc(C(=O)N4CCOCC4)c3)CC2)cc1	0	-35	3	-9	/	/	/	/
CC(C)(C)c1ccc(C(=O)OC/C(O)=C(\C#N)c2nc3ccccc3s2)cc1	0	-14	-6	3	/	/	/	/
CCCCCC1C/C(=N\O)C=C(C)C1C(=O)OC (configuration not stated)	1.5*	309*	-6	8	99	0	103	0

Screens as filed in PubChem BioAssay.
